# Measured values from ChEMBL document CHEMBL3988442, “University of Dundee, Small-Polar-MMV Screening Library” (2021).
# Hit rate of the full screen: of about 53,000 compounds, about 900 (1.7%) showed an effect of 50% or more. Many of the other results were omitted from the sample, so strong results are more common in it than they were.
# Test system: Mycobacterium tuberculosis
# Assay: Cornell - Phenotypic assay to identify agents that inhibit growth of Mycobacterium tuberculosis
# Assay type: functional
# Set-up: scale not given: direction of the effect not stated beside the values
# Details: 10 mM as filed; unlikely as a test dose
row,SMILES,Percent Effect [%]
1,CCNS(=O)(=O)c1ccc2c(c1)c(=O)n(CC)c(=O)n2CC,5.155
2,COc1cccc(CN(C)Cc2c(C)noc2C)c1OC,-9.272
3,Cc1cc(C(=O)N2CCc3c(CN(C)C(C)C)n[nH]c3C2)[nH]n1,21.29
4,COc1cccc(NC(=O)NCC2CCCN(C3CCOCC3)C2)c1 (stereo not given),-9.956
5,COCc1nc(C(=O)N2CCCC(n3cccn3)C2)cs1 (stereo not given),67.19
6,CC(C)c1ccc(C#N)c(N2CC(C)(C)[C@@](C)(O)C2)n1,23.89
7,CN(CCOc1cccc(F)c1)CC(=O)Nc1ccncc1,22.43
8,Cn1ncc(NC(=O)c2noc3c2CCCC3)c1C(=O)N1CCCCC1,1.181
9,Cc1cnn(CC2CCCN2CCc2nc3ccccc3c(=O)[nH]2)c1 (stereo not given),106.5
10,Cc1ccc(-c2noc(C3CCN3C(=O)c3ccc(=O)[nH]n3)n2)s1 (stereo not given),58.13
11,CCOc1c(Br)cc(C2C3=C(COC3=O)Nc3[nH]nc(C)c32)cc1OC (stereo not given),33.99
12,Cc1ccc(S(=O)(=O)Nc2c(C)nc(N3CCCC3)nc2C)cc1,52.33
13,CC(c1nnc(-c2ccccc2)o1)N1CCc2cncnc2C1 (stereo not given),-7.255
14,O=C(Nc1cnn(Cc2ccc(Cl)cc2)c1)N[C@@H]1C=C[C@H](CO)C1,24.39
15,O=S(=O)(Cc1ccccc1)NCCNc1ccc(-n2cccc2)nn1,12.63
16,COc1ncccc1CNCc1c(C)nn(C)c1N(C)C,-66.33
17,Cc1nn(CC(C)C)c(N(C)C)c1CNCCS(C)(=O)=O,83.1
18,Cc1cnc(C(=O)N2CCN(c3ncc4c(n3)CCOC4)CC2)cn1,56.71
19,Cn1cc(-c2cnc(N3CCCC3)nc2)cc1C(=O)O,95.84
20,COCCN1CC[C@]2(CN(C(=O)c3ccc[nH]3)C[C@H]2C)C1=O,14.18
21,CCN1N=C(C(=O)N2CCCC(c3nc(C)c(C)s3)C2)CCC1=O (stereo not given),-28.99
22,Cc1cc(C2CCCN2CCCc2nc3ccccc3o2)on1 (stereo not given),56.86
23,COCC(=O)NCc1cc(=O)n2c(n1)CN(Cc1ccccc1)CCC2.O=C(O)C(F)(F)F,6.068
24,CCc1noc(CN(Cc2ccc3c(c2)OCO3)C2CCCC2)n1,1.573
25,Cn1nc(CNC(=O)C2CC2)cc1C1CC1,29.19

row,SMILES,Percent Effect [%]
1,COc1cccc(CN2CCN(c3cccc(C(C)C)n3)CC2)c1F,57.83
2,CCN(Cc1cccc(C)c1)Cn1nc(C)c2c(C)onc2c1=O,-12.96
3,Cc1oncc1C(=O)N1CCOCC2(CCN(c3ccccn3)C2)C1.O=C(O)C(F)(F)F (stereo not given),-11.19
4,Cc1nnc(CN(Cc2cccc(Br)c2)C2CC2)o1,22.14
5,CN(CC(=O)Nc1cccc(F)c1)Cc1nc(N)nc(N(C)C)n1,30.17
6,CCc1nc(CNc2nc3c(s2)c(C)nn3C)cs1,82.51
7,Cc1cn2c(n1)CCC(NC(=O)CCOc1ccccc1F)C2 (stereo not given),-34.23
8,Cc1cc(C)cc(C(=O)N2CCN(C(=O)N(C)C)CC2(C)C)c1,26.69
9,CC(O)CCN(C)C(=O)Nc1cc(F)cc(Br)c1 (stereo not given),23
10,Cc1cc(C)n(CC(=O)N2CCCCC2CCN2CCCC2=O)c(=O)n1 (stereo not given),8.917
11,CCC(=O)N1CCCCC1c1nc(CN(C)C(C)=O)cc(N(C)C)n1 (stereo not given),49.36
12,Cn1cccc1C(O)CNC(=O)c1cccc(Cl)c1 (stereo not given),49.37
13,Cc1nn(C)c2nc(N(C)CCN(C)C3CCCC3)sc12,37.55
14,CS(=O)(=O)c1ccccc1-n1cc(NC(=O)CC(F)(F)F)cn1,18.55
15,Nc1nc2c(s1)C(c1c(F)cccc1Cl)CC(=O)N2 (stereo not given),103.5
16,CCC[C@H]1CN(c2nc(CO)cs2)C[C@@H]1NC(=O)C1CCC1,52.87
17,O=C(CCCOc1ccccc1)N1CCCC1Cn1cccn1 (stereo not given),-5.631
18,CN1N=C(C(=O)N2CCCCC2)S(=O)(=O)c2ccccc21,-10.66
19,CN(CCN1CCOC1=O)CC(=O)Nc1cc(F)cc(F)c1,-4.563
20,Cc1cnn(C2CCCN(C(=O)c3ccc(O)nc3)C2)c1 (stereo not given),-59.29
21,CCc1cc(N(C)CCC(O)c2ccccc2)n2nccc2n1 (stereo not given),-53.72
22,CC(=O)N1CCC2(CCN(Cc3ccc(Cl)c(C(F)(F)F)c3)CC2)C1,43.5
23,CN1CCOC(CNCc2coc(-c3cccc(Cl)c3)n2)C1 (stereo not given),12.33
24,O=C(NC1CCN(CC2CC2)C1)N1CCC(OC2CCCCC2)CC1 (stereo not given),28.71
25,Cc1nn(CCNc2ncnc3c2NC(=O)CN3)c(C)c1Cl,45.57

row,SMILES,Percent Effect [%]
1,Cc1cc2c(cc1Cl)C=CC1(CCN(CC(=O)N3CCCC3)CC1)O2,63.41
2,O=C(CCS(=O)(=O)C1CCCC1)N1CCCC1c1ccsc1 (stereo not given),-6.93
3,Cc1cc(C)n(CC2CN(CC(=O)NC3CCCC3)CCO2)n1 (stereo not given),-7.412
4,CC(=O)Nc1nc(C(=O)NC(C)c2ccncc2)cs1 (stereo not given),-46.84
5,O=C(COC[C@]12COC[C@H]1CN(C1CCC1)C2)N1CCCC1.O=C(O)C(F)(F)F,-23.94
6,CCOc1cccc2c1OCC(C(=O)NS(=O)(=O)c1cccs1)=C2,19.94
7,Cc1ncsc1CNc1cccc(OCCN2CCCC2)c1,16.77
8,CN(C)C(=O)C1CN(Cc2ccc(C#N)cc2)c2ccccc2O1 (stereo not given),104.5
9,Br.CCOc1ccc(N(CC(=O)c2ccccc2)C2=NCCCCC2)cc1,104.2
10,Cc1cccc(C2CCCCCN2Cc2cn(C)nc2C)c1 (stereo not given),15.03
11,Cc1ccc(OCCC(=O)N2CCN(c3cnccn3)CC2)cc1C,39.73
12,COC(=O)CCc1c(C)nn(-c2nc(C)cc(=O)[nH]2)c1C,23.13
13,Cn1ccc2c(NC(=O)Cn3ncc4c(c3=O)CCCCC4)cccc21,7.683
14,CC(=O)Nc1ccc(Oc2cc(C)nc(C3CCCNC3)c2)cc1.Cl (stereo not given),31.88
15,Cc1nnc(CN(Cc2ccc3c(c2)OCO3)C2CCC(C)CC2)o1 (stereo not given),50.97
16,O=C(Nc1ccccc1OC1CCOC1)c1ccon1 (stereo not given),-36.9
17,Cc1cccc(CN2CCC3(CCC(C(=O)N(C)C)O3)CC2)n1 (stereo not given),35.49
18,COc1ccc(C(=O)NCCNC(=O)c2scnc2Cl)cc1,-54.01
19,Cc1noc(C)c1CC(=O)N[C@@H]1CC[C@@H](Oc2ccccc2)[C@@H]1O,21.6
20,c1ncc(CN2CC(Cc3nccc4cc[nH]c34)C2)cn1,24.55
21,Cc1cccc(CN2C[C@@H]3OCCN(c4ccnc(N(C)C)n4)[C@@H]3C2)c1.O=C(O)C(F)(F)F,24.83
22,COc1ccc(CCN(C)C(=O)c2cc(C(C)=O)c[nH]2)cc1OC,-7.568
23,CC(C)(C)CNC(=O)c1ccc(C(=O)O)nc1,11.56
24,CCNC(=O)N1CCc2ccc(NC(=O)C(C)c3ccsc3)cc21 (stereo not given),-7.199
25,CCCn1ncc(-c2ccnc(NC3CCCc4ccccc43)n2)c1C (stereo not given),50.48

row,SMILES,Percent Effect [%]
1,CCN(CC)c1ccc(NS(=O)(=O)c2cccnc2)cn1,24.54
2,Cc1nn(CC(C)C)c(N(C)C)c1CNCc1cccnc1N(C)C,34.46
3,Cc1cc(-c2ccc(=O)n(CCNC(=O)C3CCC3)n2)c(C)o1,-20.09
4,O=C(c1cnco1)N1CCC(Cc2cccc3ncccc23)CC1,-21.16
5,Cc1nc(CN2CCO[C@@H]3CN(Cc4ccsc4)C[C@@H]3C2)cs1.O=C(O)C(F)(F)F.O=C(O)C(F)(F)F,22.49
6,Cl.Cn1ccnc1CNC(=O)c1ccnc(C2CCNCC2)c1,-5.824
7,Cc1nc(Nc2cnccn2)cc(C2CCCN(C(C)C)C2)n1 (stereo not given),-5.253
8,COc1ccc(C(=O)N2CC(=O)N(C3CCC3)CC(O)C2)cc1OC (stereo not given),-13.29
9,CCCOc1ccccc1CCCNc1ncnc2oc(C)nc12,30.24
10,Cc1ncc(S(=O)(=O)Nc2ccnn2C2CCCCC2)[nH]1,106.2
11,COc1cccc(CN2CCCCCC2c2cccc(F)c2)c1O (stereo not given),45.8
12,CSCc1ccc(N2CCN(c3ccc(Cl)cn3)CC2)nc1,-11.59
13,O=C(NCCc1csc(-c2cccnc2)n1)c1cnn2c1CCCC2,-3.716
14,Oc1nc(N2CCOCC2)nc2c1CCN(Cc1cccc(F)c1)CC2,-50.2
15,CNC(=O)[C@@H]1CC[C@@H]2[C@@H](CCN2Cc2ccccc2F)O1.O=C(O)C(F)(F)F,-11.16
16,COc1ccc(CNC(=O)C(NC(=O)Cc2ccccc2)C(C)C)cn1 (stereo not given),-38.43
17,Cc1cc(C)n(-c2nc(NCCCO)c3c4c(sc3n2)CCCC4)n1,82.78
18,COc1cccc(Cn2[nH]c(C)c3c(NC(=O)C(C)OC)nnc2-3)c1 (stereo not given),19.31
19,CC(=O)N1CCC(c2nccnc2CNC(=O)c2cc[nH]n2)CC1,-11.98
20,c1cnc(Nc2ccc(C3CCCCN3Cc3ccncc3)cn2)nc1 (stereo not given),63.94
21,O=C(Nc1ccnn1C1CCCC1)c1ccc(NC2CC2)nc1,16.19
22,CC(C)NC(=O)Cn1ccc2c(Cl)cccc21,18.88
23,N#CCSCCCN1CCN(C(=O)c2cccc(Cl)c2)CC1,18.37
24,Cc1ccc2[nH]c(C3CCN(CC(N)=O)CC3)nc2c1,-20.2
25,COc1cc(C(=O)N2CC3(CCNCC3)c3cc(Cl)ccc32)ccn1.O=C(O)C(F)(F)F.O=C(O)C(F)(F)F,15.78
